Data published in the supplement of paper PMC3334620.
In all, about 33,000 sequences were measured (“E-score (-0.5 to 0.5)”: median about -0.011, highest 2% from about 0.28 on). The full list was thinned out, with the highest values kept by preference.

Each sequence was assayed against T1, Gcr1 (UniProt P07261) (assay: PBM E-score (8-mer binding enrichment) (E-score (-0.5 to 0.5)); higher = stronger / more preferred TF binding). Details: protein concentration: 100 nM; construct: GST-full length.
T1 sequence: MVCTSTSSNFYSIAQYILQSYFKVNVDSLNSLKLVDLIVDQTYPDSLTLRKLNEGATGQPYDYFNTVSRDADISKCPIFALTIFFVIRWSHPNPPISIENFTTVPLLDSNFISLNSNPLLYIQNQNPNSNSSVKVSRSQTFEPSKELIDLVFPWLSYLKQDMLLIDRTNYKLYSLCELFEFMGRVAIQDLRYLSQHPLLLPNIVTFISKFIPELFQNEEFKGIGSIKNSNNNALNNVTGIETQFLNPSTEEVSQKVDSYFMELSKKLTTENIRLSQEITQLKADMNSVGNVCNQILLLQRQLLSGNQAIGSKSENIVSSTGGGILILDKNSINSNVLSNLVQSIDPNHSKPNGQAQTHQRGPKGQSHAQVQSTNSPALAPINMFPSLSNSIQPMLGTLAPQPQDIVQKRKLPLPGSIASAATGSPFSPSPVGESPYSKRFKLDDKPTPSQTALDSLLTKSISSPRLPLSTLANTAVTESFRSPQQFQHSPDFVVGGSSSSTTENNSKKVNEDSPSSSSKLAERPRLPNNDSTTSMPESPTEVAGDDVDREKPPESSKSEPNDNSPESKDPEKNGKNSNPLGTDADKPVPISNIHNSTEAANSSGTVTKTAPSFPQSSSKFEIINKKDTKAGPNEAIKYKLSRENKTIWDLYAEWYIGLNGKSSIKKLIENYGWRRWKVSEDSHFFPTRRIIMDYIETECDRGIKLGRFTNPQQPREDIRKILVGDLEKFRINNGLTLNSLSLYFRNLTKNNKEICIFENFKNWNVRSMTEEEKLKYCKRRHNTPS
In short: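 Full-length yeast transcription factors or their DNA-binding domains, GST-tagged and expressed with PURExpress, were applied at about 100-200 nM to universal all-10-mer Agilent arrays. These arrays had been made double-stranded by primer extension on fresh or once-stripped slides. Detection used fluorescent anti-GST, normalisation used masliner, and E-scores for ungapped eight-base words pooled with reverse complements came from the Universal PBM Analysis Suite.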
With GGCAGCAC the “PBM E-score” value was -0.0566.
With ACGTCTCC the “PBM E-score” value was 0.101.
In the case of ACCCGCTC, the “PBM E-score” value is reported as -0.0223.
With ATAGGGTC the “PBM E-score” value was -0.162.
In the case of GGTGCTTA, the “PBM E-score” value is reported as 0.259.
In the case of GCAGCTAC, the “PBM E-score” value is reported as 0.267.
With CGCTCAAC the “PBM E-score” value was -0.0355.
For ACGCTGCA, the “PBM E-score” value was 0.0243.
In the case of TCTGCAGA, the “PBM E-score” value is reported as -0.194.
With CCCACCAG the “PBM E-score” value was 0.0742.
For ATAGGAAG, the “PBM E-score” value was 0.414.
In the case of CAATCTCC, the “PBM E-score” value is reported as 0.0196.
AGAGGGAA was tested, and the “PBM E-score” value was -0.176.
For CGTGGAGC, the “PBM E-score” value was -0.0506.
AGGATCCT was tested, and the “PBM E-score” value was 0.301.
In the case of GGAGTAAC, the “PBM E-score” value is reported as -0.116.
With AGTAACTC the “PBM E-score” value was -0.155.
For GAAGCTCA, the “PBM E-score” value was 0.224.
CCACAAAC was tested, and the “PBM E-score” value was 0.19.
CCGGCGCA was tested, and the “PBM E-score” value was -0.0778.
GGATATCC was tested, and the “PBM E-score” value was -0.206.
ACGTTGCA was tested, and the “PBM E-score” value was -0.015.
With AGTTGGCG the “PBM E-score” value was 0.0665.
For AGCACCTA, the “PBM E-score” value was 0.241.
ATCAGCGG was tested, and the “PBM E-score” value was 0.00888.
With AGGGAAGG the “PBM E-score” value was -0.218.
CTTCAGGA was tested, and the “PBM E-score” value was 0.268.
With GCGATCCC the “PBM E-score” value was 0.0838.
In the case of CGGGAAGC, the “PBM E-score” value is reported as 0.317.
ACGCGTCC was tested, and the “PBM E-score” value was 0.292.
In the case of GGGACCCC, the “PBM E-score” value is reported as 0.00587.
For CTCATTCC, the “PBM E-score” value was 0.0687.
For ATGATTTC, the “PBM E-score” value was -0.142.
ATAGAGGA was tested, and the “PBM E-score” value was 0.346.
In the case of GACCATAC, the “PBM E-score” value is reported as 0.159.
With CCCTCTCA the “PBM E-score” value was -0.131.
ACTTCCCC was tested, and the “PBM E-score” value was 0.0219.
ACTGCACC was tested, and the “PBM E-score” value was 0.014.
With AGGATTCG the “PBM E-score” value was 0.126.
CGCGCCGA was tested, and the “PBM E-score” value was 0.0709.
In the case of CCAGAATC, the “PBM E-score” value is reported as 0.245.
For CCTTGGCC, the “PBM E-score” value was -0.327.
CTAGAAGC was tested, and the “PBM E-score” value was 0.154.
In the case of ATCCTTAC, the “PBM E-score” value is reported as 0.0414.
AAAGTGGT was tested, and the “PBM E-score” value was 0.167.
In the case of ATAATTAT, the “PBM E-score” value is reported as 0.297.
For CCGCAGCC, the “PBM E-score” value was 0.223.
With CGCGTCTC the “PBM E-score” value was 0.301.
In the case of CTTCCAGC, the “PBM E-score” value is reported as 0.123.
With GGCGCCGA the “PBM E-score” value was 0.286.
With CGGATTCC the “PBM E-score” value was 0.463.
In the case of AAGCATCG, the “PBM E-score” value is reported as 0.0291.
With CAGAACCG the “PBM E-score” value was 0.106.
GAGGAACC was tested, and the “PBM E-score” value was 0.318.
For ACTTCCAC, the “PBM E-score” value was 0.261.
ATACAGGA was tested, and the “PBM E-score” value was 0.308.
In the case of GGCACCTA, the “PBM E-score” value is reported as 0.281.
In the case of GGCAGCTA, the “PBM E-score” value is reported as 0.318.
